Compound activity from PubChem.
Rows were chosen to be rich in hits. Some 3.1% of all compounds tested hit in one or more screens of this group.
PMP22 txn = modulates PMP22 transcription in S16 Schwann cells. S16 Pmp22-F2sN Schwann cells, FLuc/NLuc coincidence luminescence, 24 h. Potency, µM (titrated, usually from 57.5 µM), inactives show top-dose activity change, negative = inhibition, most hits filed as inhibitors. 43,000 compounds, 2% hits. AID 1508649; active = clear falling dose curves in both reporters; inconclusive = both reporters move, but less clearly or upward; inactive = either reporter flat; the % is the NLuc reporter signal
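qHTS, 1536-well. Cells seeded, compounds added by pin tool, 24 h 37C. Nano-Glo reagent 1 (lysis/FLuc), 10 min RT, read; Stop&Glo, 10 min RT, read NLuc.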
p53null 39C kill = kills p53 null cells at the nonpermissive temperature; 55,000 compounds, 0.97% hits; H1299 p53-null (neo) cells, 39C, ATPlite viability, 24 h; Potency, µM (doses to about 46.1 µM), for the others: top-dose activity, negative = cell killing, usual class: cytotoxic; AID 904;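 also: 0% = DMSO only and -100% = full killing by 100 µM tamoxifen; nearly all actives have a fitted effect of over 50% in size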
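Following overnight plating at 37C (600 cells/well), H1299-neo or H1299-p53A138V cells are dosed up to 46 uM. Incubation lasts 24 hr at 39C before ATP detection.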
pS6 MEF inh = inhibitors of mTORC1 signaling in Tsc2-/- p53-/- MEF cells. Tsc2-/- p53-/- MEF, phospho-rpS6 immunofluorescence/PI, 24 h. Potency, µM (titrated, usually from 38.3 µM), without a hit: at the highest dose activity change, negative = inhibition, hits mostly inhibitors. 44,000 compounds, 0.78% hits. AID 493208;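 also: plate controls were DMSO for no effect and rapamycin for full effect; nearly all actives have a fitted effect of over 50% in size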
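Immunofluorescence of rpS6 phosphorylation in Tsc2-/-, p53-/- MEFs after 24 h compound exposure, normalized to propidium iodide signal. Activity is expressed as % positive cells, thresholded with 7.5 nM rapamycin.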
S16 F2sN tox = cytotoxicity in S16 Pmp22-F2sN Schwann cells. S16 Pmp22-F2sN Schwann cells (luciferase reporters placed in the Pmp22 gene) viability, CellTiter-Glo, 24 h. Potency, µM (highest dose often 57.5 µM), inactives show at the highest dose activity change, negative = cytotoxicity, hits mostly cytotoxic. 43,000 compounds, 0.48% hits. AID 1508642; also: nearly all actives have a fitted effect of over 65% in size
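Luminescence from CellTiter-Glo, read by CCD camera after a 15 min room-temperature incubation, served as the viability signal. Reporter Schwann cells (S16 Pmp22-F2sN) had been treated with pin-transferred compounds for 24 h at 37C.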
p53null 32C kill = p53 null cell cytotoxicity, permissive temperature. H1299-neo p53 null cells, ATP luminescence, 24 h, 32C. Potency, µM (highest dose often 46.1 µM), inactives show top-dose activity change, negative = cytotoxicity, usual class: cytotoxic. 55,000 compounds, 0.62% hits. AID 903;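 also: 0% = DMSO only and -100% = full killing by 100 µM tamoxifen; nearly all actives have a fitted effect of over 55% in size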
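H1299-neo, 600 cells/well; overnight 37C; cpd up to 46 uM, 24 h at 32C; ATPlite luminescence after 20 min RT; normalized to DMSO (0%) and tamoxifen 100 uM (100% kill); Hill-fit AC50.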
OvCa metastasis = inhibitors of ovarian cancer cell adhesion and invasion in omental model; SKOV3ip1-GFP adhesion/invasion on 3D omental model, fluorescence; Potency, µM (top dose mostly 45.8 µM), for the others: at the top dose activity change, negative = inhibition, most hits filed as inhibitors; 46,000 compounds, 0.1% hits; AID 1963576;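 also: plate controls were DMSO wells for no effect and tomatine positive control wells for full effect; nearly all actives have a fitted effect of over 65% in size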
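qHTS, 4-pt dose (0.36-46 umol/L); SKOV3ip1-GFP, 1,200 cells/well, no FBS; primary omental fibroblast/mesothelial co-culture 48 h pre-grown; 2 h RT + 16 h 37 C; PBS wash, 4% PFA; GFP count 488/509 nm.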
* marks the source's active call; other numbers are inactive results; i = inactive; ? = inconclusive; · = not tested or not shown. Unless noted, calls follow the shape of the dose curve; as a rule, active = well fitted curve in the direction sought with a large enough effect; inconclusive = small, poorly fitted or top-dose-only effect, or another doubt; inactive = no such curve, though single readings can be large; an effect the other way counts as inactive or inconclusive. Unless noted, % is scaled to controls: 0 for no effect and ±100 for the full control effect; potency is read from the fitted curve at half-maximal effect.

SMILES	PMP22 txn	p53null 39C kill	pS6 MEF inh	S16 F2sN tox	p53null 32C kill	OvCa metastasis
COc1ccc(Cn2c(=O)n(-c3ccc(OC)cc3)c(=O)c3c2c2cc(OC)ccc2n3C)cc1	-36%	8%	0%	3%	7%	7%
COc1ccccc1Nc1c2c(nc3ccc(NC(=O)c4ccc(N(C)C)cc4)cc13)CCCC2	?	5%	5.2µM*	?	5%	?
CON(C)C(=O)N1N=C(c2cc(F)ccc2F)S[C@]1(CCCN)c1ccccc1	·	·	·	·	·	3%
CC(=O)OCC(=O)[C@@]12OC(C)(C)O[C@H]1C[C@H]1[C@@H]3C[C@H](F)C4=CC(=O)C=C[C@]4(C)[C@@]3(F)[C@@H](O)C[C@@]12C	·	·	·	·	·	25%
Cc1ccc(-c2nnc(NC(=O)c3ccc4c(c3)OCCO4)o2)c(C)c1	?	25µM*	3%	2%	-15%	3%
COc1ccc(-c2nc3ccccc3o2)cc1NC(=O)c1ccc(-c2cccc(Cl)c2C)o1	-8%	-6%	-4%	2%	-5%	i
CCS(=O)(=O)N1CCCc2cc(C(=O)Nc3cccc(C(C)=O)c3)ccc21	9%	6%	2%	-19%	-5%	1%
CCC1CN(C(=O)NCc2ccc(F)cc2)c2cc(C)ccc2O1 (stereo not given)	-1%	71%	21µM*	8%	48%	10%
CCN1CCC(N(Cc2ccc(F)cc2)C(=O)Nc2ccc(C)c(F)c2)CC1	17%	?	16µM*	8%	-14%	-19%
Cc1cn2c(-c3cn[nH]c3)cnc2c(Nc2ccc(C(=O)N3CCNCC3)cc2F)n1	·	·	·	·	·	-12%
CCOc1ccccc1N1CC(c2nc3ccccc3n2CCCOc2ccccc2OC)CC1=O (stereo not given)	-21%	-11%	-13%	3%	-2%	1%
COc1ccc([C@@H]2CC(=O)c3c(O)cc(O[C@@H]4O[C@H](CO[C@@H]5O[C@@H](C)[C@H](O)[C@@H](O)[C@@H]5O)[C@@H](O)[C@H](O)[C@@H]4O)cc3O2)cc1O	·	·	·	·	·	-1%
COc1ccc(N2CCN(CCCNC(=O)c3ccc4nc(CCc5ccccc5)oc4c3)CC2)cc1	?	-20%	-18%	-28%	-18%	i
CC(C)C(C)C=CC(C)C1CCC2C3=CC=C4CC(O)CCC4(C)C3CCC21C (stereo not given)	·	·	·	·	·	-5%
CCCCOC(=O)c1ccc(NC(=O)c2sc3nc(C)cc(C)c3c2N)cc1	2%	?	10µM*	10%	?	?
COc1cc(C2CC(=O)c3c([nH]c(C(=O)OCC4CCCCC4)c3C)C2)cc(OC)c1OC (stereo not given)	5.7µM*	-28%	-20%	-11%	-14%	18%
CCOc1ccc(CNC(=O)CSc2c3c(nc4ccc(Cl)cc24)CCCC3)cc1	?	-23%	-9%	15%	-2%	4%
COC(=O)c1ccc2c(C(=Nc3ccc(N(C)C(=O)CN4CCN(C)CC4)cc3)c3ccccc3)c(O)[nH]c2c1	·	·	·	·	·	-3%
Cn1c(=O)c2sccc2n2c(CCCC(=O)Nc3ccc(Oc4ccccc4)cc3)nnc12	-25%	-6%	3%	-22%	-6%	2%
Cc1ccc2nc(-c3sc4nc(C)ccc4c3N)[nH]c2c1	·	10µM*	·	·	11µM*	·
COc1ccccc1NC(CC(=O)c1ccccc1)C(=O)OCC(=O)c1ccc(C)c(C)c1 (stereo not given)	·	·	·	·	18µM*	·
Cc1ccc2c(c1)C(=O)C(=O)N2Cc1ccc(OC(C)C)cc1	2.3µM*	15%	?	?	57%	-7%
CC1CCN(S(=O)(=O)c2ccc3c(c2)CCN3C(=O)Nc2ccc(Br)cc2)CC1	?	-7%	-1%	2%	1%	i
